Source: PubChem
HCV inhibitor = qHTS Assay for Inhibitors of Hepatitis C Virus (HCV); Huh7.5.1 HCVcc-Cre infection, luciferase reporter, 44 h; Potency, µM (doses to about 41.8 µM), usual class: inhibitors; actives 3.4% (n = 340,000); AID 651820, 2012; active = well fitted inhibition curve with a large enough effect; inconclusive = small, poorly fitted or top-dose-only effect, or another doubt; inactive = no such curve, though single readings can be large or run the other way
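Compounds are dispensed onto cells plated 4 h earlier at 1,000 per well, with HCVcc-Cre virus (about 0.5 moi) added next. Following 44 h of culture, luminescent signal is measured for 15 sec after 15 min with substrate at room temperature.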
MARV entry inh = qHTS for inhibitors of binding or entry into cells for Marburg Virus. AID 540276, 2011. Marburg virus pseudotyped entry inhibition, cell reporter. Potency, µM (series often up to 37.8 µM), most hits filed as inhibitors. actives 1.8% (n = 300,000); calls by dose curve; tested in HEK293 cells
LASV entry inh = qHTS for Inhibitors of binding or entry into cells for Lassa Virus; Lassa virus pseudotype entry inhibition, cell reporter; AID 540256, 2011; actives 1.2% (n = 300,000); Potency, µM (top dose mostly 37.9 µM), usual class: inhibitors; calls by dose curve; tested in HEK293 cells; note: nearly all actives have a fitted effect of over 50% in size
HCMV inh = qHTS Assay for inhibitors of the human cytomegalovirus (HCMV); HFF cells, HCMV-luciferase reporter, 72 h; stronger effect = lower value; activity change, negative = inhibition, % at 57.5 µM; actives 4.5% (n = 410,000); AID 1259415, 2018; in the data active = activity change below about -60%; inconclusive = no clear call, values can overlap the other calls; inactive = above about -39%
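Compounds were evaluated in HFFs infected with an HCMV luciferase reporter virus (MOI 1 PFU/cell). Luciferase in lysates collected 72 h post infection served as the replication measure.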
FMDV antiviral = High Throughput Screening for Foot and Mouth Disease Virus Antivirals; FMDV antiviral cell-based qHTS; Potency, µM (top dose mostly 57.9 µM), hits mostly inhibitors; actives 1.2% (n = 410,000); calls by dose curve; tested in HEK293T cells; note: read-out not given here; nearly all actives have a fitted effect of over 45% in size
A number is an active result; i = inactive; ? = inconclusive; nt = no result given; ! = not active in a repeat; [ ] = remark or other dose. Shown are actives, neighbours in structure and some others; about 7.9% of the full set was active somewhere.

SMILES | HCV inhibitor | MARV entry inh | LASV entry inh | HCMV inh | FMDV antiviral
COC(=O)C(CCSC)NC(=O)c1cc2c(n(-c3ccc(C)cc3)c1=O)CC(C)(C)CC2=O (centres undefined) | nt | i | i | i | i
NC1=NC(=O)C2(COC(c3cccnc3)OC2)S1 (centres undefined) | i | i | i | i | i
O=C(Nc1ccccc1Cl)C1CCCN(S(=O)(=O)c2cccc3cccnc23)C1 (centres undefined) | i | nt | nt | i | i
CCOC(=O)C1=C(CSc2nc3c(cc2C#N)CN(C)CC3)OC(N)=C(C#N)C1c1ccncc1 (centres undefined) | i | ? | ? | i | i
CCOC(=O)[C@]12CCCC=C1N(CCC1=CCCCC1)C(=O)[C@H](CC(=O)NCc1ccc(C)o1)C2 | nt | nt | nt | ? | i
CC(=O)/C(C#N)=C1\NC(=O)[C@@H](Cc2ccccc2)S1 | nt | 2.51µM | nt | nt | nt
COc1ccccc1/C=C\C=N\n1c(-c2ccc(Cl)cc2)n[nH]c1=S | i | i | 10µM | ? | i
C=Cc1ccc(Cn2c(C(=O)O)c(CNCc3cc(OC)ccc3OC)c3ccc(C)cc32)cc1 | nt | nt | i | -103.6 | i
C[C@@H]1CC2CCCC2[C@]2(O1)C(=O)Nc1ccccc12 (some centres undefined) | nt | i | nt | nt | nt
Cc1ccc(Cn2c(C(=O)O)c(CNCc3ccccc3Cl)c3ccc(C)cc32)cc1 | nt | nt | ? | i | ?
CCN1CCCC1CNC(=O)c1cnn(-c2nccc(-c3cccs3)n2)c1C(C)C (centres undefined) | nt | nt | nt | nt | i
CCc1ccc(C(O)(C(C)C)C(CN2CCOCC2)c2ccccc2)cc1 (centres undefined) | ? | nt | nt | -77 | i
O=C(CCc1ccccc1)NCc1ccc(F)cc1 | i | i | i | i | i
COc1ccc(C(=O)NCC2Cc3cc(C)cc(-c4cc(C(C)=O)ccc4F)c3O2)c(OC)c1OC (centres undefined) | nt | nt | nt | nt | i
CC(=O)NC12CC3CC(CC(CC(=O)O)(C3)C1)C2 | i | i | i | i | i
CSc1ccccc1NC(=O)CN(C)C(=O)C1CCN(C(=O)Nc2ccccc2)CC1 | i | i | i | i | i
CC1CCCN(C2(O)C(=O)Nc3ccc([N+](=O)[O-])cc32)C1 (centres undefined) | i | nt | nt | -63 | i
Cc1ccc(NC(=O)C(C)c2cccc(C(=O)c3ccccc3)c2)cc1O (centres undefined) | ? | ? | ? | -62.3 | ?
C/C=C(/C(=C/C)c1ccc(O)cc1)c1ccc(O)cc1 | i[8.37 µM] | i | 25.9µM | i | ?
CCNc1ncc2nc(-c3ccc(OC)cc3)c(=O)n(Cc3cccs3)c2n1 | nt | nt | nt | nt | i
O=C(C[n+]1ccccc1)Nc1ccccc1C(=O)O | i | nt | nt | i | i
Nc1ncnc2c1ncn2[C@@H]1O[C@H](CNS(=O)(=O)c2cc(S(=O)(=O)c3ccccc3)cs2)[C@@H](O)[C@H]1O | i | nt | nt | i | i
CCC(C)NC(=O)c1c(N)n(/N=C/c2cccnc2)c2nc3ccccc3nc12 (centres undefined) | 14µM | 26µM | i | i | i
CC(NC(=O)CCc1nnc(-c2ccc(-c3ccccc3)cc2)o1)c1nc2ccccc2[nH]1 (centres undefined) | i | ? | ? | -68 | ?
O=C(NCCN1CCOCC1)/C(=C/c1ccc(Cl)cc1)NC(=O)c1ccccc1 | ? | i | i | i | i
SMILES | HCV inhibitor | MARV entry inh | LASV entry inh | HCMV inh | FMDV antiviral
Cc1c(/C(O)=C2/C(=O)C(=O)N(CCN3CCOCC3)C2c2ccccn2)cnn1-c1ccccc1 (centres undefined) | i | ? | ? | -78.2 | 1.41µM
CCOC(=O)c1c(C)[nH]c(C(=O)COC(=O)CCSc2ccccc2)c1C | i | ? | i | i | i
O=C(Nc1ccccc1Cl)Nc1cccnc1Cl | ? | i | i | -61.5 | i
O=C(C[C@H]1C[C@H](C(=O)N2CCOCC2)[C@@]2(CCC3CCCC3)c3[nH]c4cc(-c5ccco5)ccc4c3CCN2C1=O)NCCCn1ccnc1 | i | nt | nt | -89.9 | i
COc1ccccc1C(CC(=O)Nc1ccc(Cl)cc1)c1ccc(OC(C)C)cc1 (centres undefined) | ? | ? | i | i | i
COc1cc2c(cc1NC(=O)CSc1ccccc1)oc1ccccc12 | ? | i | i | ? | i
CC(=O)/C(C#N)=C1\NC(=O)C(Cc2ccccc2)S1 (centres undefined) | i | 2.51µM | ? | -99.3 | i
COc1ccc(NC(=O)C2CCN(c3nc(-c4ccc(OC)cc4)no3)CC2)cc1 | ? | nt | nt | i | i
CCc1ccc(CN(C)C(=O)c2cc(COc3cccc4cnccc34)on2)cc1 | 7.9µM | nt | nt | -99 | ?
O=C1S/C(=C\C=C\c2ccco2)C(=O)N1c1ccccc1 | i | ? | ? | i | i
CCN(CC)S(=O)(=O)c1ccc(NC(=O)c2ccc(CN3CCOCC3)cc2)cc1 | ? | ? | ? | -95 | nt
CSc1ccc(C(=O)C2CCCN(Cc3cccnc3)C2)cc1 (centres undefined) | ? | i | i | -62.0 | ?
O=C(NCC1COc2ccccc2O1)C1CCN(S(=O)(=O)c2ccc(Cl)cc2)CC1 (centres undefined) | 11.2µM | nt | nt | i | i
COC(=O)c1cc(Br)c(=O)n(CCc2ccccc2)c1 | i | i | i | -103 | i
CCN(CC)CCNC1=NCCn2c1cc1cc(OC)ccc12 | 6.3µM | ? | 8.2µM | i | i
COc1cccc(NC(=O)CSc2nnc3[nH]c(=O)cc(-c4ccccc4)n23)c1 | nt | nt | i | i | i
CN1C(=O)C(=Cc2sc(=O)n(-c3ccccc3)c2N(C)C)C(=O)N(C)C1=O | ? | ? | i | -60.1 | 15.8µM
COc1ccc(/C=N/NC(=O)CSc2nnc(CCCc3ccc(OC)c(C)c3)o2)cc1 | i | ? | 7.9µM | i | i
COc1cc(C2c3cc4c(cc3OC(N3CCOCC3)C2C)OCO4)cc(OC)c1OC(C)=O (centres undefined) | i | i | ? | i | i
CN(C)c1ccc(-c2csc(C(C)(O)c3ccc(F)c(F)c3)n2)cc1 (centres undefined) | nt | nt | nt | -64 | i
Cc1cc(C=C2C(=O)c3ccccc3C2=O)c(C)n1-c1ccccc1 | i | 6.51µM | ? | i | 1.12µM
COc1ccccc1OC(=O)CCN1c2ccccc2Sc2ccccc21 | i | ? | i | i | i
Cc1cc(C)nc(NC(=O)c2c(Cl)cccc2Cl)n1 | i | i | i | i | i
Cc1ccc(C(=O)c2oc3ccccc3c2NC(=O)c2cc(-c3ccccc3O)n[nH]2)cc1 | i | i | i | -63.0 | i
N#Cc1cccc(C#N)c1Oc1ccc(S(=O)(=O)Nc2ccc(Cl)cc2)cc1 | ? | nt | nt | i | i
SMILES | HCV inhibitor | MARV entry inh | LASV entry inh | HCMV inh | FMDV antiviral
Cc1ccc(-c2nc(CCNC(=O)C(=O)Nc3c(C)cccc3C)cs2)cc1 | nt | nt | i | i | ?
Oc1c(N=Nc2ccc(F)cc2)ccc2ccccc12 | i | ? | ? | i | 14µM
O=C(O)c1cc(=O)c2ccc(Cl)cc2[nH]1 | nt | i | nt | nt | i
CCOC(=O)c1[nH]c(C)c(C(=O)OCC(=O)N2CC(=O)Nc3ccccc32)c1C | ? | ? | i | i | i
C1CCN(CCCNC2C3CC4CC(C3)CC2C4)C1 (centres undefined) | 2.5µM | ? | ? | -84 | i
CCOC(=O)C1(C)CCCN1C(=O)c1ccc(C(=O)OC)cc1 (centres undefined) | nt | nt | nt | i | i
Clc1cccc(-n2ncc3c(N4CCCCCC4)ncnc32)c1 | nt | nt | ? | ? | i
Cc1ccc(/C=N/Nc2cccc(C(=O)O)c2)s1 | i | 1.1µM | 1.6µM | i | 3.5µM
CC(C)C(=O)N1CCN(c2ccccc2NC(=O)c2ccc([N+](=O)[O-])o2)CC1 | ? | i | i | -73 | i
